The text below walks through data of PubChem BioAssay (NCATS).

Test [1] can be described thus: qHTS profiling of the MIPE4 collection as inhibitors of Plasmodium falciparum (3D7) proliferation (AID 743344).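 Also: scaled between DMSO vehicle wells and 0.29 µM artemisinin as full inhibition.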 As to conditions: P. falciparum 3D7 in erythrocytes, SYBR Green DNA fluorescence, 72 h; at 28.5 µM unless noted. The method, boiled down: (§1)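 Parasite DNA was quantified by SYBR Green I fluorescence (ex 485, em 535 nm) after overnight lysis in saponin/Triton buffer at room temperature. Cultures at 0.3% parasitemia and 2.5% hematocrit were first exposed to compound for 72 h at 37 C; signals were normalised to artemisinin (0.29 uM) and vehicle wells.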
(In general: qHTS replaces the single test concentration by a dilution series.)

Test [2] in a line: qHTS profiling of the MIPE4 collection as inhibitors of Plasmodium falciparum (DD2) proliferation (AID 743345). As to conditions: P. falciparum Dd2 in erythrocytes, SYBR Green DNA, 72 h; at 28.5 µM unless noted. Summed up:
as §1

A short description of test [3]: qHTS profiling of the MIPE4 collection as inhibitors of Plasmodium falciparum (DD2) proliferation (Rep 2) (AID 743346). The conditions noted are these: P. falciparum Dd2 in erythrocytes, SYBR Green DNA, 72 h; at 28.5 µM unless noted. Summed up:
as §1

The nature of test [4]: qHTS profiling of the MIPE4 collection as inhibitors of Plasmodium falciparum (HB3) proliferation (AID 743347).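 Also: plate controls were DMSO vehicle wells for no effect and artemisinin wells for full effect.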 The conditions noted are these: P. falciparum HB3 in erythrocytes, SYBR Green DNA, 72 h; at 28.5 µM unless noted. The method, boiled down: as §1
Test [5] is described as follows: High-throughput drug toxicity screening in the BPDCN cell line Gen2.2 (AID 1224824).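 Also: cells exposed to compounds for 48 h before reading.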 As to conditions: Gen2.2 BPDCN cells; at 45.8 µM (top of the series) unless noted. Summed up:
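Readout is ATP luminescence from Gen2.2 cells after two days of drug exposure in serum-containing medium at 37 °C. Values express percent activity, with vehicle defining full signal and 9.2 uM bortezomib defining zero.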

A short description of test [6]: High-throughput drug toxicity screening in the BPDCN cell line Cal-1 (AID 1224825). The conditions noted are these: Cal-1 BPDCN cell viability, qHTS; at 45.8 µM (top of the series) unless noted. The method, boiled down: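 CellTiter-Glo luminescence after 48 h compound exposure; percent activity scaled with DMSO as 100% and bortezomib (9.2 uM final) as 0%. Cal-1 cells seeded at 500/well in RPMI, 10% FBS, no phenol red.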

Test [7] can be described thus: qHTS assay for measurement of the activity of small molecule inhibitors on Zika virus induced Caspase-3 activity in human iPSC derived neural progenitor cells (hNPCs) (AID 1224857; active = well fitted curve in the direction sought with a large enough effect; an effect the other way counts as inactive or inconclusive; also: % of control where 0% means no effect; nearly all actives have a fitted effect of over 65% in size). The method, boiled down:
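Pretreat hNPCs with compound 1 h; infect ZIKV 2 FFU/cell; 6 h 37 C, 5% CO2; Caspase-Glo 3/7, 30 min RT; luminescence; normalize to no-virus and virus-only wells.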

Test [8] is described as follows: qHTS Assay for Identifying Gametocytocidal Compounds (AID 743244; active = well fitted curve in the direction sought with a large enough effect; an effect the other way counts as inactive or inconclusive;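 also: % is scaled to controls: 0 for no effect and ±100 for the full control effect; actives lower the fluorescent signal which means gametocytes are killed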). As to conditions: P. falciparum 3D7 stage III-V gametocytes, alamarBlue, 72 h; max response: stronger effect = lower value. Summed up:
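Compounds are pinned into medium, gametocytes (stage III–V, 3D7, 20,000 cells/well) added, and plates held 72 h at 37 °C in 5% CO2. AlamarBlue follows for 24 h before fluorescence reading.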

The nature of test [9]: qHTS profiling for inhibitors of Plasmodium falciparum (3D7) proliferation (AID 743322).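 Also: infected erythrocytes exposed to compound for 72 h before lysis; 100% = DMSO vehicle wells and 0% = 0.29 µM artemisinin.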 The conditions noted are these: P. falciparum 3D7 proliferation; at 28.7 µM (top of the series). Summed up: as §1
Test [10] is described as follows: qHTS profiling for inhibitors of Plasmodium falciparum (DD2) proliferation (AID 743323). As to conditions: lower = more inhibition; at 28.7 µM (top of the series). The method, boiled down: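 Parasite DNA quantified by SYBR Green fluorescence (ex 485, em 535 nm) after saponin/Triton lysis and overnight dark incubation. Cultures: 0.3% parasitemia, 2.5% hematocrit, 72 h, 37 C; data scaled between DMSO and 0.29 uM artemisinin.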

Test [11] is described as follows: qHTS profiling for inhibitors of Plasmodium falciparum (HB3) proliferation (AID 743324; active = well fitted curve in the direction sought with a large enough effect; an effect the other way counts as inactive or inconclusive;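 also: 100% = DMSO vehicle wells and 0% = artemisinin-treated control wells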). The conditions noted are these: Plasmodium falciparum HB3 blood-stage proliferation; at 28.7 µM (top of the series). The method, boiled down:
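SYBR Green fluorescence (485 ex/535 em) of lysed cultures, incubated overnight at room temperature in the dark, quantifies parasite DNA. Infected erythrocytes at 0.3% parasitemia and 2.5% hematocrit were exposed 72 h; values normalized to DMSO and 0.29 uM artemisinin controls.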

Test [12] is described as follows: qHTS assay for measurement of the activity of small molecule inhibitors on Zika virus induced Caspase-3 activity in human astrocytoma cells (AID 1224859; active = well fitted curve in the direction sought with a large enough effect; an effect the other way counts as inactive or inconclusive;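 also: plate controls were ZIKV-infected untreated cells for no effect and uninfected cells for full effect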). The method, boiled down:
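Human SNB-19 astrocytoma cells in RPMI 1640 with 10% FBS receive compound one hour ahead of Zika virus at 2 FFU/cell. After 6 h infection, caspase-3/7 activity is detected by Caspase-Glo luminescence.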

Structures are written as SMILES. Inconclusive results are not listed. Activity calls are given as the source filed them. Unless noted, no rule for the calls is given here.

On to `CC(C)c1noc(N2CCC(COc3ccc(-c4ccc(S(C)(=O)=O)cc4)nc3)CC2)n1`, for which the parasite growth, % of DMSO control in test [1] was determined as 22.7%. In test [2], the parasite growth remaining, % of DMSO control (lower = more inhibition) stood at 23.2%. Moreover, in test [3], the parasite growth, % of control (lower = inhibition) stood at 49.7%. The molecule further showed a growth, % of control in [4] of 20.9%. In addition, in test [5], the cell viability, % of control (lower = more cytotoxic) was 87.9%. The same molecule showed a viability (% of control) in [6] of 68.8%. Also, the Potency entry in [7] was “inactive”.

On to `COc1ccc(-c2cc3c(C)nc(N)nc3n(C3CCC(OCCO)CC3)c2=O)cn1` (configuration not stated), for which the parasite growth, % of DMSO control in [1] was 5.2%. For the same molecule, the parasite growth remaining, % of DMSO control (lower = more inhibition) in [2] is 7.58%. Besides, the parasite growth, % of control (lower = inhibition) in test [3] is 7.09%. In addition, in test [4], the growth, % of control came out at 3.04%. The cell viability, % of control (lower = more cytotoxic) in test [5] came to 9.04%. This molecule also gave a viability (% of control) in test [6] of 3.91%. The Potency result in [7] was “inactive”.

As to `Cc1c(Cn2c(C)nc3c(C(=O)O)cc(N4CCOCC4)cc32)cccc1C(F)(F)F`, the parasite growth, % of DMSO control in test [1] worked out at 72.5%. In addition, in test [2], the parasite growth remaining, % of DMSO control (lower = more inhibition) came to 93.9%. For the same molecule, the parasite growth, % of control (lower = inhibition) in test [3] is 104%. For the same molecule, the cell viability, % of control (lower = more cytotoxic) in test [5] is 52.8%. This molecule also gave a viability (% of control) in test [6] of 70.7%. Moreover, the Potency result in [7] was “inactive”.

Turning to `Cc1cc(Nc2ncnc3ccc(-c4ccc(CNCCS(C)(=O)=O)o4)cc23)ccc1Oc1ccn2ncnc2c1`, in test [1], the parasite growth, % of DMSO control came to 5.93%. The parasite growth remaining, % of DMSO control (lower = more inhibition) in [2] amounted to 7.77%. Moreover, the parasite growth, % of control (lower = inhibition) in [3] was found to be 7.94%. The molecule further returned a growth, % of control in test [4] of 2.65%. Further, the cell viability, % of control (lower = more cytotoxic) in test [5] was found to be 3.66%. In [6], this molecule showed a viability (% of control) of 0.85%. Besides, the Potency result in [7] is “inactive”.

As to `COc1cc(C(C)C)c2c(c1)S(=O)(=O)N(COc1cc(=O)n3cccc(OCCN4CCCCC4)c3n1)C2=O`, the max response in test [8] is -3.11% (inactive). In addition, in [9], the remaining parasite growth % (stronger effect = lower value) turned out to be 105%. Also, the activity, percent of control in [10] is 94.1%. In addition, in test [11], the remaining proliferation (% of control), lower = more inhibition stood at 89.5%. Further, the parasite growth, % of DMSO control in test [1] is 101%. Besides, in [2], the parasite growth remaining, % of DMSO control (lower = more inhibition) was 95.7%. In addition, the parasite growth, % of control (lower = inhibition) in [3] turned out to be 114%. Also, the growth, % of control in [4] worked out at 107%. Further, the cell viability, % of control (lower = more cytotoxic) in test [5] amounted to 3.67%. Also, the Potency entry in test [7] and in test [12] was “inactive” in each case.

In test [1], `Cc1cc(C(=O)N2CCN(c3cccc(Cl)c3)CC2)n(-c2ccccc2)n1` displayed a parasite growth, % of DMSO control of 97.2%. Further, the parasite growth remaining, % of DMSO control (lower = more inhibition) in [2] was found to be 107%. Further, the parasite growth, % of control (lower = inhibition) in [3] worked out at 98.6%. The same molecule yielded a growth, % of control in test [4] of 108%. In test [5], the cell viability, % of control (lower = more cytotoxic) amounted to 88.4%. In [6], this molecule yielded a viability (% of control) of 18.2%. Also, the Potency result in test [7] was “inactive”.

Turning to `C[C@@]12O[C@@H](C[C@]1(O)CO)n1c3ccccc3c3c4c(c5c6ccccc6n2c5c31)CNC4=O`, the remaining parasite growth % (stronger effect = lower value) in test [9] was -0.0626%. In test [11], the remaining proliferation (% of control), lower = more inhibition turned out to be 0.698%. In test [1], this molecule registered a parasite growth, % of DMSO control of 6.66%. In addition, the parasite growth remaining, % of DMSO control (lower = more inhibition) in test [2] worked out at 6.07%. Also, in test [3], the parasite growth, % of control (lower = inhibition) stood at 28.1%. Moreover, in [5], the cell viability, % of control (lower = more cytotoxic) was found to be 9.33%. Further, the viability (% of control) in test [6] worked out at 5.8%. Also, the Potency entry in test [7] is “inactive”.

With `Cc1ccc(S(=O)(=O)Nc2cc(Cl)ccc2C(=O)Nc2nc(-c3ccccc3)cs2)cc1`, the remaining parasite growth % (stronger effect = lower value) in test [9] came out at 11.7%. The molecule further returned an activity, percent of control in test [10] of 6.55%. The remaining proliferation (% of control), lower = more inhibition in test [11] turned out to be 8.77%. The parasite growth, % of DMSO control in test [1] was found to be 64.3%. The parasite growth remaining, % of DMSO control (lower = more inhibition) in [2] was 16.4%. Besides, the parasite growth, % of control (lower = inhibition) in test [3] was 21.2%. In test [4], this molecule gave a growth, % of control of 49.7%. The cell viability, % of control (lower = more cytotoxic) in test [5] turned out to be 172%. In test [6], this molecule showed a viability (% of control) of 96.8%. Moreover, in [7], the Potency entry was “inactive”.

As for `O=C(O)c1ccc2cc(-c3ccc(O)c(C45CC6CC(CC(C6)C4)C5)c3)ccc2c1`, the max response in test [8] is 9.89% (inactive). Besides, the remaining parasite growth % (stronger effect = lower value) in test [9] was 5.44%. The activity, percent of control in test [10] was 10.6%. Also, the remaining proliferation (% of control), lower = more inhibition in test [11] was -1.12%. The molecule also registered a parasite growth, % of DMSO control in [1] of 13.5%. Besides, the parasite growth remaining, % of DMSO control (lower = more inhibition) in [2] is 40%. The parasite growth, % of control (lower = inhibition) in [3] came out at 25.3%. The cell viability, % of control (lower = more cytotoxic) in test [5] was 30.9%. In addition, the Potency entry in test [7] and in test [12] was “inactive” in each case.

In test [1], `COc1ccc(F)c(F)c1C(=O)c1cnc(NC2CCN(S(C)(=O)=O)CC2)nc1N` gave a parasite growth, % of DMSO control of 27.7%. Also, the parasite growth remaining, % of DMSO control (lower = more inhibition) in [2] is 60.1%. Besides, the parasite growth, % of control (lower = inhibition) in test [3] was determined as 26%. For the same molecule, in test [4], the growth, % of control was found to be 37.7%. Moreover, in test [5], the cell viability, % of control (lower = more cytotoxic) worked out at 2.27%. For the same molecule, the viability (% of control) in test [6] came to 2%. In addition, the Potency result in [7] was “inactive”.

`COc1cc2c(NC3CCN(C(C)C)CC3)nc(C3CCCCC3)nc2cc1OCCCN1CCCC1`: the parasite growth, % of DMSO control in [1] turned out to be 5.09%. Moreover, in test [2], the parasite growth remaining, % of DMSO control (lower = more inhibition) turned out to be 6.68%. In addition, the parasite growth, % of control (lower = inhibition) in [3] was found to be 10.3%. In test [4], this molecule showed a growth, % of control of 4.41%. Also, the cell viability, % of control (lower = more cytotoxic) in [5] turned out to be 9.63%. Further, the viability (% of control) in [6] turned out to be 4.14%. Also, in test [7], the Potency result is “inactive”.
